# Laboratory results reported in PubChem BioAssay (NCI).
# The panel holds about 83,000 compounds, 20% with a hit somewhere; the sample as a whole holds those more often.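 Percent growth is the endpoint: 0 to 100 indicates growth inhibition (40 means 60% inhibition), 0 means no net growth, and negative values indicate cell death.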 Activity calls are given as the source filed them.
# Test system: MDA-MB-435 melanoma
# Test: NCI-60 one-dose screen, 48 h (100 = growth as untreated, 0 = no growth, -100 = all killed)
# Details: 10 µM unless noted
# Experimental: Growth inhibition of the MDA-MB-435 human Melanoma tumor cell line is measured as a screen for anti-cancer activity. Cells are grown in 96 well plates and exposed to the test compound for 48 hours. Compounds are tested at a single concentration, which is 10^-5 M for most compounds. The reported endpoint is percent growth (GI% or GIPRCNT), where numbers from 0 - 100% represent growth inhibition, and numbers from -100% - 0 represent cell death. For example, a value of 40 represents 60% growth inhibition. A value of 0 means no net growth occurred over the course of the experiment. A value of -40 indicates 40% of cells at the beginning of the experiment died by the end of the experiment. A value of -100 means all cells are dead at the end of the experiment.
# NCI-60 Human Tumor Cell Lines Screen was performed using the standard one-dose NCI protocol, which is described in more detail at https://dtp.cancer.gov/discovery_development/nci-60/default.htm.
# Compounds with GIPRCNT values below 10 were considered active. Activity score was based on GIPRCNT using the following formula: […]
# Score is 0 for GIPRCNT values of 100 or above, 50 for GIPRCNT values of 0, and 100 for GIPRCNT values of -100.
row,SMILES,growth
1,Cc1cccc(Nc2nc3ccccc3nc2/C=C/c2ccc(F)cc2)c1,96.8% (inactive)
2,CC1=C(C(=O)OCc2ccccc2)C(c2ccc(-n3cncn3)cc2)n2c(nc3ccccc32)N1 (stereo not given),-12.5% (active)
3,COc1ccc(C(=O)/C=C/c2ccc(Cl)c(Cl)c2)cc1S(N)(=O)=O,2.27% (active)
4,S=C(Nc1ccccc1)Nc1ccc(OCc2nc3ccccc3[nH]2)cc1,24.6% (inactive)
5,COc1cc(CNC(=O)/C=C/c2ccc3c(c2)OCO3)ccc1OCc1cn(-c2cccc(C(F)(F)F)c2)nn1,39.9% (inactive)
6,C/C(=N\N=C1/C(=O)Nc2ccccc21)c1ccc2c(c1)Nc1ccccc1S2,-52.5% (active)
7,O=C(c1ccc(Cl)cc1)c1ccc(OCCCN2CCN(c3ccncc3)CC2)cc1,41.4% (inactive)
8,O=C(/C=C/Nc1ccc(Cl)cc1)c1ccc2c(c1)Nc1ccccc1S2,55.1% (inactive)
9,COc1ccc(C(=O)/C=C/c2cccc(Cl)c2)cc1S(N)(=O)=O,14% (inactive)
10,O=C(Cn1c2c(sc1=O)[C@H]1[C@@H](O)[C@@H](O)[C@H](O)[C@@H]1CS2)N1CCOCC1,101% (inactive)
11,S=c1c2ccccc2nc2n1CCc1c-2[nH]c2ccccc12,88.6% (inactive)
12,CC12CC[C@@H]3[C@]4(C)COC(c5c(F)cccc5F)O[C@@H]4CC[C@@]3(C)[C@@H]1CC(C1=CCOC1=O)O2 (stereo not given in full),86.1% (inactive)
13,C=C1CCC2C3(C)COC(c4ccccc4)OC3CCC2(C)C1CC(Sc1ccccc1)C1=CCOC1=O (stereo not given),45.8% (inactive)
14,N#Cc1ccc(/C=N/NC(=O)c2[nH]c3ccc(Br)cc3c2-c2ccccc2)o1,-3.87% (active)
15,C=CC[N+](C)(C)CCn1c2ccccc2c2nc3cc(C)c(C)cc3nc21,99.6% (inactive)
16,Cc1ccc(NC(=O)CN2CCN(c3ncnc4c3cnn4-c3ccccc3)CC2)cc1,94.2% (inactive)
17,COc1ccc(C(=O)/C=C/c2cccnc2)cc1S(N)(=O)=O,73.5% (inactive)
18,Cc1ccc(S(=O)(=O)c2nc(S(=O)(=O)c3ccc(C)cc3)c(N3CCC(O)CC3)s2)cc1,16.8% (inactive)
19,CN1CCN(c2ccc(C(=O)/C=C/c3cc(C(F)(F)F)cc(C(F)(F)F)c3)cc2)CC1,-60.8% (active)
20,Cn1cc(-c2cc3nc(-c4cn(C)c5ncc(Br)cc45)cc(N)n3n2)c2ccccc21,-70.8% (active)

row,SMILES,growth
1,O=c1onc(-c2cc3ccccc3nc2Cl)n1-c1cccc2ccccc12,-11.8% (active)
2,Cc1cccc(-c2nc(Nc3ccc(C)c(S(N)(=O)=O)c3)c3ccccc3n2)c1,34.9% (inactive)
3,CCCCSc1nc(NCCc2c[nH]c3ccccc23)c(C#N)c(-c2ccccc2)n1,49.2% (inactive)
4,Cc1ccc(NCC(=O)Cn2cc(COc3ccc(C=Nc4cnc5ccccc5c4)cc3)nn2)cc1,113% (inactive)
5,Cc1cc(C)cc(NC(=O)Cn2cc(COn3nnc4ccccc43)nn2)c1,100% (inactive)
6,CC1CCCCN1CCCNC(=O)N/C(N)=N/c1nc2ccccc2s1 (stereo not given),-35.2% (active)
7,CCOC(=O)/C=C/c1cccc2c1C(=O)NC(C)(c1cc3cc(Cl)ccc3oc1=O)N2 (stereo not given),42.1% (inactive)
8,Nc1nc(-c2ccccc2)c(N=Nc2ccc(Cl)cc2[N+](=O)[O-])s1,105% (inactive)
9,Cc1ccccc1[C@H]1C(C(=O)c2ccc(Cl)cc2)C2(N[C@@H]1c1ccccc1)C(=O)Nc1ccc(Cl)cc12 (stereo not given in full),-35.4% (active)
10,CC(=O)OC[C@@]1(C)C2CC[C@]3(C)C(CC=C4C5CC(C)(C)CC[C@]5(C(=O)Nc5ccc(Br)cc5)CC[C@]43C)[C@@]2(C)C[C@@H](OC(C)=O)[C@@H]1OC(C)=O (stereo not given in full),47.8% (inactive)
11,O=c1c2ccccc2nc(-c2ccccc2)n1/N=C/c1ccc2ccccc2c1,55% (inactive)
12,COc1ccc(C(=O)/C=C/c2ccc(Oc3nc(Nc4ccc(F)cc4)nc(N(C)C)n3)c(OC)c2)cc1,51.4% (inactive)
13,CCCCSc1nc(NCCc2c[nH]c3ccccc23)c(C#N)c(-c2ccc(OC)cc2)n1,72.2% (inactive)
14,COc1ccc2[nH]cc(-c3cc(N)n4nc(-c5cn(C)c6ccccc56)cc4n3)c2c1,-81% (active)
15,COc1cc(-c2ccc(/C=N/NC(=O)c3[nH]c4ccc(Br)cc4c3-c3ccccc3)o2)cc(OC)c1OC,90.3% (inactive)
16,Cc1ccc(C(=O)CSc2nc3ccc(C)cc3c(=O)n2-c2ccc(F)cc2)cc1,89.6% (inactive)
17,CC(=O)NNc1ccc2nnc(-c3ccccc3)n2n1,103% (inactive)
18,N/C(=N\N=C\c1ccc([N+](=O)[O-])cc1)c1c(N)nc(=S)[nH]c1-c1ccc(Cl)cc1Cl,108% (inactive)
19,O=C(c1ccccc1)c1ccc2nc(-c3ccc(F)cc3)[nH]c2c1,57.6% (inactive)
20,C#C[C@]1(O)CC[C@H]2[C@@H]3CC=C4c5sc(-c6ccc([N+](=O)[O-])cc6)nc5CC[C@]4(C)[C@H]3CC[C@@]21C,26.7% (inactive)
